The record followed here is ChEMBL document CHEMBL5308541, “MAIP: An Open-Source Tool to Enrich High-Throughput Screening Output and Identify Novel, Druglike Molecules with Antimalarial Activity” (ACS Med Chem Lett, 2023).

The structures appear in SMILES notation. Among all 150,000 compounds or so, about 540 (0.36%) showed an effect of 50% or more. Only a selection was taken, and strong results are over-represented in it overall.

The assay relates to Plasmodium falciparum. The experiment in a line: Primary screen in NF54 nanoGlo assay, in single point, at 2uM, 72h; a lower Z score goes with more inhibition. Format: functional, Erythrocyte. The note with it: timepoint 72 hour.
On to `Cc1ccc(-c2cc(C(=O)N[C@H]3CCCN(C4CCN(C)CC4)C3)n[nH]2)s1`, for which the “% Inhibition” value turned out to be 5% and the Z score is listed as -0.79.

On to `CN1CCC(N2CCC(NC(=O)c3ccncn3)CC2)CC1`, for which the “% Inhibition” value is on record as -17% and the Z score turned out to be 2.56.

As for `Cc1ccc(-c2cc(C(=O)NC3CCN(C4CCN(C)CC4)CC3)n[nH]2)cc1C`, the “% Inhibition” value is given as 95% and the Z score is -16.77.

With `CCc1oc2ccccc2c1CNC[C@H](O)c1ccc(Cl)cc1`, the “% Inhibition” value was 98% and the Z score is -19.37.

On to `Cn1cc(CNC[C@H](O)c2ccc(F)c(F)c2)c(-c2cc3ccccc3o2)n1`, for which the “% Inhibition” value worked out at 19% and the Z score is on record as -3.4.

Take `CN([C@@H](c1ccccc1)c1ccccc1Br)S(=O)(=O)c1c[nH]c2ncccc12`: the “% Inhibition” value was found to be 60% and the Z score was -11.93.

Consider `C[C@](O)(CNS(=O)(=O)c1c[nH]c2ncccc12)C(c1ccccc1)c1ccccc1`, for which the “% Inhibition” value turned out to be 4% and the Z score was -0.63.

Regarding `Cc1ccc2[nH]cc(-c3cc(N4CCCCC4)ncn3)c2c1`, the “% Inhibition” value came out at 11% and the Z score was -2.17.

With `Cc1ccc2[nH]cc(-c3cc(N4CCOCC4)nc(N)n3)c2c1`, the “% Inhibition” value is 52% and the Z score was -10.41.

`C[C@@H](c1cccc(-c2cc(N3CCOCC3)nc(N)n2)c1)N1CCCC1`: the “% Inhibition” value is recorded as -1% and the Z score amounted to 0.25.

In the case of `NC(=O)c1ccc(CNC(=O)NCC[C@H](O)c2ccccc2)o1`, the “% Inhibition” value was -10% and the Z score turned out to be 1.46.

On to `CC(C)(O)C#Cc1ccc(CN(CC2CCN(C3CCCC3)CC2)C[C@H]2CCCO2)cc1`, for which the “% Inhibition” value was -11% and the Z score is 1.92.

On to `CC(C)N1CCN(CCCN2CCN(C)C3(CCCCC3)C2)CC1`, for which the “% Inhibition” value was found to be 3% and the Z score was -0.69.

On to `Cc1cc(N2CCC(N(C)Cc3ncc(-c4ccccc4C)o3)CC2)nc(C)n1`, for which the “% Inhibition” value is recorded as -3% and the Z score was determined as 0.66.

Take `CN1CCC(Oc2ccc(NCc3ccc(N(C)C)nc3)cn2)CC1`: the “% Inhibition” value was -17% and the Z score is recorded as 3.56.

For `CN1CCC(Oc2ccc(NC(=O)c3cn4ccnc4s3)cn2)CC1`, the “% Inhibition” value was 90% and the Z score was -15.87.

Regarding `CN1CCC(CNC2CC3CC(C2)N(C(=O)OC(C)(C)C)C3)CC1` (centres undefined), the “% Inhibition” value is 72% and the Z score is listed as -15.46.

With `COc1cc2nc(-c3ccc(F)c4cccnc34)nc(N)c2cc1OC`, the “% Inhibition” value was determined as 96% and the Z score is given as -14.63.

On to `COc1cc2nc(-c3cc(Cl)c(O)cc3C)nc(N)c2cc1OC`, for which the “% Inhibition” value was determined as 2% and the Z score is reported as -0.41.

Consider `COc1ccnc(CN2CC[C@H](Nc3ncccn3)C2)c1OC`, for which the “% Inhibition” value was -5% and the Z score is listed as 0.75.

Take `Cc1nc(C)c(C)c(N2CC(OCc3ccccc3)C2)n1`: the “% Inhibition” value is on record as -11% and the Z score is reported as 1.9.

In the case of `COc1ccc2nccc(N3CCC(O)CC3)c2c1`, the “% Inhibition” value is on record as 5% and the Z score is listed as -0.83.

`CN1CCN(CC2CCN(c3ccnc4ccccc34)CC2)CC1`: the “% Inhibition” value is listed as 98% and the Z score was -16.96.

`COCC1CCN(c2ccnc3cc(F)ccc23)CC1`: the “% Inhibition” value came to 7% and the Z score was -1.37.

Consider `CN1CCN(C[C@H]2CCCN(C(=O)c3ccnc4ccccc34)C2)CC1`, for which the “% Inhibition” value was 5% and the Z score is -1.03.

With `COc1ccc2c(N3CC[C@H](CN4CCCC4)C3)ccnc2c1`, the “% Inhibition” value is recorded as 91% and the Z score is reported as -15.93.

As to `CC(=O)N1CCC(CNC2CCC(C)(N3CCCC3)CC2)CC1` (centres undefined), the “% Inhibition” value was -10% and the Z score stood at 1.74.

For `CC1(N2CCC2)CCC(NC[C@H]2CCN(Cc3ccccc3)C2)CC1` (some centres undefined), the “% Inhibition” value is reported as 73% and the Z score is -12.59.

For the compound `c1ccc(CN2CCC[C@H](CNC3CCN(c4ccc5c(c4)OCO5)CC3)C2)cc1`, the “% Inhibition” value stood at 14% and the Z score was -2.53.

For `Nc1ccnc2ccc(-c3ccc(C(=O)NCC4CCOCC4)cc3)cc12`, the “% Inhibition” value was determined as 83% and the Z score is -16.44.

Take `OC1CN(c2ccnc3ccccc23)CCC1N1CCN(c2ccccn2)CC1` (centres undefined): the “% Inhibition” value was -7% and the Z score is recorded as 1.2.

For the compound `CCCCN1CCC(NC(=O)c2c[nH]c3ncccc23)CC1`, the “% Inhibition” value is -8% and the Z score turned out to be 1.66.

In the case of `O=C(NC1CCN(CCOc2ccc(Cl)cc2)CC1)c1c[nH]c2ccncc2c1=O`, the “% Inhibition” value is on record as 94% and the Z score is -14.22.

Turning to `CCCc1cc(NCC2(N3CCN(C)CC3)CCCCC2)n2nccc2n1`, the “% Inhibition” value was -3% and the Z score is listed as 0.64.

For the compound `CNc1cc([C@H]2C[C@@H](NC3CC(C)(C)NC(C)(C)C3)C2)ncn1`, the “% Inhibition” value came out at 11% and the Z score is on record as -1.95.

As to `CNc1nc(N[C@H]2CCCN(Cc3ccc(Cl)cc3)C2)nc2c1CCC2`, the “% Inhibition” value is reported as 49% and the Z score is given as -8.5.

Consider `Cc1cc(N2CCC(N(C)Cc3ccc4nsnc4c3)CC2)nc(N)n1`, for which the “% Inhibition” value was 18% and the Z score is listed as -3.91.

As to `Cc1cc(N2CCC(NCc3ccc(C(F)(F)F)cc3F)CC2)nc(N)n1`, the “% Inhibition” value came out at 10% and the Z score is -2.1.

For the compound `Cc1cc(N2CCC(NC3CCCC3Cc3ccc(F)cc3)CC2)nc(N)n1` (centres undefined), the “% Inhibition” value is on record as 96% and the Z score was -14.52.

For the compound `CN(C)c1ncc(CN2CCN(c3nsc4ccccc34)CC2)cn1`, the “% Inhibition” value was found to be 5% and the Z score was -0.94.

As for `O=C(Nc1cnc2c(c1)COCC2)c1cc2c(OC(F)(F)F)cccc2[nH]1`, the “% Inhibition” value turned out to be 93% and the Z score is -14.17.

Take `CN(c1ccccc1)c1ccc(CN2CCN([C@H]3CCNC3)CC2)cc1`: the “% Inhibition” value was determined as 68% and the Z score is recorded as -13.59.
